hDAT+cocaine – changed hDAT dopamine uptake under cocaine IC80, either direction, primary screen, cocaine antagonist project, cell-based, LLC-PK1 hDAT, [14C]-dopamine uptake, MLSMR | Sodium-dependent dopamine transporter (Homo sapiens), Q01959 | LLC-PK1 hDAT cells, [14C]-dopamine uptake with cocaine IC80; actives deviate in either direction | B-score at 10 µM | 110,000 compounds, 1.3% hits;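 active = Z score or B-score, a plate-position-corrected score, falls beyond the plate's 99.7% confidence bounds, in either direction; inactive = both scores lie inside the 99.7% bounds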;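 note: scored against the spread of the other compound wells on the same plate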
D1 allo mod – D1 CRE-luciferase signal change, two-sided – cell-based, HEK293 D1, dopamine EC30, D1 allosteric modulator project, primary screen; D(1A) dopamine receptor (Homo sapiens), P21728; dopamine EC30 potentiation; actives deviate in either direction; B-score at 10 µM; 58,000 compounds, 5.9% hits; AID 641, 2007;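 active = luminescence count or its row- and column-corrected plate score outside the 99.7% band of the plate's sample wells, on either side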
EphB4 antag – EphB4-ephrin-B2 interaction antagonists, primary screen, biochemical, TNYL-RAW peptide probe, fluorescence polarization | EphB4 LBD / TNYL-RAW-Alexa532 peptide | inhibition, % at 7 µM | 97,000 compounds, 0.15% hits | AID 720, 2007;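 active = inhibition above the screen-wide mean inhibition plus 3 SD, cut at about 15% in these data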;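 note: 0% = DMSO wells and 100% = excess unlabeled TNYL-RAW peptide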
Target sequence (P54760 whole entry, looked up, the tested form may be a part): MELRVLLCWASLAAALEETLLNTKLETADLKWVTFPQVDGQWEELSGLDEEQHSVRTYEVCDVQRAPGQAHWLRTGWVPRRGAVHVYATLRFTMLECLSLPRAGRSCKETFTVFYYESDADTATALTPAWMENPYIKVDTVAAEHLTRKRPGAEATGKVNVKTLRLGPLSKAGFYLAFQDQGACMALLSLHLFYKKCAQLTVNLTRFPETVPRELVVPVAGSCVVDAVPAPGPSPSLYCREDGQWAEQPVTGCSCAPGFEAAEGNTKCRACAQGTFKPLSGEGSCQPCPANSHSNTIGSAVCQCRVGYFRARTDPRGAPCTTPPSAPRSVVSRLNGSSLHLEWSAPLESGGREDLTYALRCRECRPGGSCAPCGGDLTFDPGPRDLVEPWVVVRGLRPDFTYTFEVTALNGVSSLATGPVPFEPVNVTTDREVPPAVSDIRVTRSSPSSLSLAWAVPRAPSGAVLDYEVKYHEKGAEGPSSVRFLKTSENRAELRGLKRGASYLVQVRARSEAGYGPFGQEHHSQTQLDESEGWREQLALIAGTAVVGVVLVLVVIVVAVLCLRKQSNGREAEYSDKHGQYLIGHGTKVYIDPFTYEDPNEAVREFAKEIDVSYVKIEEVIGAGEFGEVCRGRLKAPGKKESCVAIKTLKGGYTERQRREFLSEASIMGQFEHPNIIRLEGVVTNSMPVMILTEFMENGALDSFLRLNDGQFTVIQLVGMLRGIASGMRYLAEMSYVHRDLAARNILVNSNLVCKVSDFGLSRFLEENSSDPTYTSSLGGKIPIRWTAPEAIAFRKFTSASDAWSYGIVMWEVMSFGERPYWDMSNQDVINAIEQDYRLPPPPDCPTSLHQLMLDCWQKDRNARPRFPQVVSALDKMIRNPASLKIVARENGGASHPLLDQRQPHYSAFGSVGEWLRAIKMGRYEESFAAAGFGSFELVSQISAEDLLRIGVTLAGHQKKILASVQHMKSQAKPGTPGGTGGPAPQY
D1 PAM confirm – D1 receptor positive allosteric modulators, retest, confirmation, cell-based, HEK293 D1, CRE-luciferase, duplicate. luminescence at 10 µM. shares compounds with D1 allo mod. 2,200 compounds, 88% hits. dopamine EC30 potentiation; stronger effect = higher value;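 active = luminescence in either of two replicates above the same-plate mean plus 3 SD of the low-dose dopamine control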
D1 ag no DA – D1 receptor agonism without dopamine, confirmation, mechanism study for D1 allosteric modulator project, cell-based, HEK293 D1, CRE-luciferase, secondary assay 1; shares compounds with D1 allo mod; luminescence, no dopamine; stronger effect = higher value; luminescence at 10 µM; 1,900 compounds, 0.8% hits; in the data active = luminescence above about 3900
Isoprot counter – alters isoproterenol CRE-luciferase response in HEK293 cells. shares compounds with D1 allo mod. HEK293 D1 CRE-luciferase, isoproterenol EC30 counter-screen. calls only at 10 µM. 2,200 compounds, 63% hits. AID 647;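 active = luminescence in either replicate above plate mean of wells with a partly effective reference agonist dose plus 3 SD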;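 note: isoproterenol raises cAMP through native beta-adrenoceptor Gs so signal bypasses D1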
* marks the source's active call; other numbers are inactive results; i = inactive; · = no result given; + = active, no number. The full list was thinned out, with hits kept by preference.

SMILES | hDAT+cocaine | D1 allo mod | EphB4 antag | D1 PAM confirm | D1 ag no DA | Isoprot counter
CCOC(=O)c1[nH]cnc1C(=O)Nc1ccncc1 | -0.04 | 13* | 3 | 14788* | 1588 | +
CS(=O)(=O)N1CCC(C(=O)NCc2ccncc2)CC1 | -0.98 | -0.015 | -1 | · | · | ·
COc1ccc(CC(=O)N2CC(C)CC(C)C2)cc1 (stereo unspecified) | 0.35 | · | -3 | · | · | ·
C=CCOc1nc(-c2ccncc2)nc2ccccc12 | 0.15 | 6.5* | -3 | 15684* | · | +
CCCn1nc2cc(C(=O)NCc3ccc(C)cc3)ccc2c1OCC | 0.83 | · | -6 | · | · | ·
CCN=C(Nc1ccc2c(c1)OCO2)SC1CC(=O)N(c2ccc(OC)cc2)C1=O (stereo unspecified) | -0.2 | · | 6 | · | · | ·
CN(C)C(N)=NCCC[C@H](N)C(=O)O | -0.26 | · | · | · | · | ·
COc1cccc(Cn2nnc3c(=O)[nH]c(C4CCCN(C(=O)c5ccccc5Cl)C4)nc32)c1 (stereo unspecified) | 1.5 | 3* | -5 | 9972* | · | +
COC(=O)c1ccc(CSc2ncnc3c2oc2ccccc23)o1 | -0.94 | -0.52 | 13 | · | · | ·
CC(C#N)Sc1ncnc2sc3c(c12)CCC3 (stereo unspecified) | 0.14 | 6.3* | -2 | 21012* | 1792 | +
CC(C)Cc1nc(N2CCN(C(=O)c3ccco3)CC2)c(C#N)c2c1CCC2 | 1.2 | 7.5* | 3 | 12548* | 1660 | +
Fc1cccc(Nc2nc3ccccc3n3nnnc23)c1 | 1.7 | · | 4 | · | · | ·
c1ccc(-c2ccc(-c3cnc4n3CCCCC4)cc2)cc1 | 0.39 | · | 5 | · | · | ·
CC(=O)Oc1c2occc2cc2ccc(=O)oc12 | 0.0093 | · | 0 | · | · | ·
CCOC(=O)C1CCCN(c2c(N3CCc4ccccc4C3)c(=O)c2=O)C1 (stereo unspecified) | · | 1.4 | 9 | · | · | ·
CCOc1ccc(OCC(=O)NCCc2nc3ccccc3[nH]2)cc1 | 0.0028 | · | 12 | · | · | ·
CCn1nc2cc(C(=O)NCCc3cccs3)ccc2c1OC | 0.54 | · | -6 | · | · | ·
O=C(CCCSc1nnnn1-c1ccccc1)c1ccc(F)cc1 | -0.084 | · | 0 | · | · | ·
COc1ccc(-n2c(SCC(N)=O)nnc2-c2ccc(NS(=O)(=O)c3ccc(C)cc3)cc2)cc1 | -0.28 | · | -2 | · | · | ·
CCOC(=O)c1sc(N)c(C(=O)OCC)c1COC(=O)C1CC(=O)N(Cc2ccco2)C1 (stereo unspecified) | 0.25 | 6.1* | -4 | 8580* | · | +
CC(=O)Nc1cc(C(=O)N2CCOCC2)ccc1S(=O)(=O)c1ccc(C)cc1 | 2.2 | 5.6* | -1 | 5968 | 1596 | i
CCOC(=O)C1CCCN(C(=O)c2cc3nc(-c4cccc(OC)c4)cc(C(F)(F)F)n3n2)C1 (stereo unspecified) | 2.7* | 11* | 1 | 14152* | 1432 | +
C#CCSc1nnc(-c2sc(-c3ccccc3)nc2C)n1C | 1.5 | · | -3 | · | · | ·
O=c1[nH]c(SCc2ccccc2Cl)nc2c1cnn2-c1ccccc1 | -0.092 | 7.6* | · | 6188 | · | +
NNC(=O)c1cnn(Cc2ccccc2)c1N | -0.81 | · | -5 | · | · | ·
Cc1cc(C)c(S(=O)(=O)NCc2cn3c(C)csc3n2)c(C)c1 | 0.065 | · | -6 | · | · | ·
NCCCC[C@@H]1NC(=O)c2cc([N+](=O)[O-])cc(I)c2SC[C@@H](C(N)=O)NC(=O)[C@H](Cc2ccc(O)cc2)NC1=O | -0.48 | · | · | · | · | ·
Cc1ccc2[nH]c(=O)c(C(c3nnnn3CC3CCCO3)N3CCOCC3)cc2c1 (stereo unspecified) | -0.097 | -0.42 | -5 | · | · | ·

Screening data: PubChem BioAssay, several laboratories
